Records with an inconclusive call do not appear. The source made the active and inactive calls. The calls were made as follows: active = hit-call score of the fitted dose curve at least 0.9, where 1 is the maximum; inconclusive = response in the unintended direction; inactive = score below 0.9.

Outcome and AC50 data for 40 compounds are collected here from PubChem BioAssay (EPA / NIEHS).

For the assay, the target named is Peroxisome proliferator-activated receptor gamma (Homo sapiens) (UniProt P37231). Description: ATG_PPARg_TRANS: Attagene TRANS-FACTORIAL HepG2 Assay for human Peroxisome Proliferator-activated Receptor-gamma (PPARg) (AID 2283007). As to the method: ATG_TRANS is a cell-based, multiplexed-readout assay that uses HepG2, a human liver cell line, with measurements taken at 24 hours after chemical dosing in a 24-well plate.ATG_PPARg_TRANS is one of 30 assay component(s) measured or calculated from the ATG_TRANS assay. It is designed to make measurements of mRNA induction, a form of inducible reporter, as detected with fluorescence intensity signals by Reverse transcription polymerase chain reaction (RT-PCR) and Capillary electrophoresis technology.Data from the assay component ATG_PPARg_TRANS was analyzed into 1 assay endpoint. This assay endpoint, ATG_PPARg_TRANS, was analyzed in the positive analysis fitting direction relative to DMSO as the negative control and baseline of activity. Using a type of inducible reporter, measures of mRNA for gain-of-signal activity can be used to understand the reporter gene at the transcription factor-level as they relate to the gene PPARG. Furthermore, this assay endpoint can be referred to as a primary readout, because this assay has produced multiple assay endpoints where this one serves a reporter gene function. To generalize the intended target to other relatable targets, this assay endpoint is annotated to the nuclear receptor intended target family, where the subfamily is non-steroidal.
Sequence of Peroxisome proliferator-activated receptor gamma (Homo sapiens) (P37231 whole entry, looked up): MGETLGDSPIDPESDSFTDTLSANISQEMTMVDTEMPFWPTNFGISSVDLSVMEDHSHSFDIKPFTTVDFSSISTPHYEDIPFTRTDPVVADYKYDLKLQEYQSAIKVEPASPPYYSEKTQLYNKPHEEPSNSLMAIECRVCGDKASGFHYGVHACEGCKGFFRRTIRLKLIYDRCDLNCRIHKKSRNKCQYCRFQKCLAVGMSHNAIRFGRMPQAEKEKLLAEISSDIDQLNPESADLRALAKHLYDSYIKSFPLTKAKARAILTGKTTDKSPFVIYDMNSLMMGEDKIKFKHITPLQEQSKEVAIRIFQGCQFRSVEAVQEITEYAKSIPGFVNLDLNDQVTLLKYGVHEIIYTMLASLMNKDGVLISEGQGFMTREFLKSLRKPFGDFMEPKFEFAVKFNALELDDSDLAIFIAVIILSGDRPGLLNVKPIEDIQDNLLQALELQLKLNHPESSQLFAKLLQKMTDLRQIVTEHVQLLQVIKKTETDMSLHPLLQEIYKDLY
Human liver HepG2 cells are transiently transfected with multiple reporter transcription units (MRTUs) in 6-well plates using FuGene 6 reagent (Roche; 3 ml FuGene/1 mg DNA). The MRTU constructs are regulated by a cis-regulating element (promoter). […] A major difference between the CIS and TRANS system is that in CIS activities of endogenous TFs are measured, whereas the TRANS assay evaluates changes in activities of exogenous, chimeric NR-Gal4 proteins. […] At the end of 24 hour incubation, total RNA was isolated using TriZol reagent (Invitrogen). The isolated RNA is then reverse-transcribed using oligo(dT) primer and Mo-MLV reverse transcriptase (Invitrogen) with DNAse I (Ambion) treatment for 30 min. The one-tenth of the produced cDNA was amplified by PCR using Taq DNA polymerase (Invitrogen) and two reporter sequence-specific primers. The PCR products were fluorescently labeled by primer extension with 6-arboxyfluorescein (6-FAM) 5'-labeled reporter sequence-specific primer (2 min at 95 C, 20 s at 68 C and 10 min at 72 C) and these products were digested with 5U of HpaI (New England Biolabs) for 2h at 37 C. The fragments were purified using Qiaquick PCR columns (Qiagen), analyzed on an ABI 3130xL genetic analyzer (Applied Biosystems) with peak positions identified by using a set of X-rhodamine (ROX)-labeled MapMarker1000 molecular weight standards (BioVentures). The raw capillary electrophoresis data was processed using Attagraph software (Attagene).
Take `COP(=S)(OC)Oc1c(Cl)cc(C)cc1Cl`: the compound was called inactive.

In the case of `Oc1ccc(-c2ccccc2)cc1`, the call was inactive.

As a reminder, the AC50 is the concentration at which the activity in the assay is half-maximal. Consider `CCC(C)(C)c1ccc(O)c(C(C)(C)CC)c1`, for which the concentration at half-maximal activity (AC50) was 33.4 µM (active).

Regarding `O=C(c1ccccc1)C(Cl)Cl`, the call was inactive.

Take `ClCc1ccccn1`: the call was inactive.

On to `O=C(CCl)CCl`, for which the result was inactive.

Turning to `N#CCc1ccc(Cl)cc1`, the compound was called inactive.

Consider `COc1ccc(OC)c(C=O)c1`, for which the outcome was inactive.

For `COc1ccc(C=O)cc1`, the outcome was inactive.

As for `CC(C)C1CCC(Cc2ccc(Cl)cc2)C1(O)Cn1cncn1` (stereo not given), the compound was called inactive.

For `CCOP(=S)(OCC)SCCS(=O)(=O)CC`, the compound was called inactive.

`CCOP(=O)(CN(CCO)CCO)OCC`: the compound was called inactive.

As to `O=CC=O`, the outcome was inactive.

For `CC12CC1(C)C(=O)N(c1cc(Cl)cc(Cl)c1)C2=O` (stereo not given), the compound was called inactive.

In the case of `COc1ccc(C=O)cc1OC`, the compound was called inactive.

With `O=C(O)Cc1ccccc1`, the compound was called inactive.

As for `CC(=[OH+])/C=C(/C)[O-].CC(=[OH+])/C=C(/C)[O-].CC(=[OH+])/C=C(/C)[O-].[Al]`, the result was inactive.

Turning to `COC[C@H](C)N(C(=O)CCl)c1c(C)csc1C`, the call was inactive.

Consider `Cc1ccc(N)cc1Cl`, for which the call was inactive.

In the case of `C=C(C)C(=O)[O][Sn]([CH2]CCC)([CH2]CCC)[CH2]CCC`, the AC50 is 0.291 µM (active).

As to `ClC(Cl)=C(Cl)C(Cl)=C(Cl)Cl`, the result was inactive.

As to `Nc1ccc(N=Nc2ccc(-c3ccc(N=Nc4c(S(=O)(=O)O)cc5cc(S(=O)(=O)O)c(N=Nc6ccccc6)c(O)c5c4N)cc3)cc2)c(N)c1`, the result was inactive.

Regarding `CC(=O)C(Cl)C(=O)N(C)C` (stereo not given), the compound was classed as inactive.

For `CCN(CC)C(=O)Cl`, the call was inactive.

In the case of `CCNc1nc(NC(C)(C)C)nc(SC)n1`, the AC50 was 29.5 µM (active).

Turning to `CC(C)OC(=O)Nc1ccccc1`, the compound was called inactive.

With `C=CC(=O)N(C)C`, the outcome was inactive.

On to `O=S(=O)(c1ccc(Cl)cc1)c1ccc(Cl)cc1`, for which the half-maximal activity concentration (AC50) was 7.7 µM (active).

`CC(C)c1cccc(C(C)C)c1O`: the compound was called inactive.

Regarding `CC(C)(c1ccc(OCC2CO2)cc1)c1ccc(OCC2CO2)cc1` (stereo not given), the call was inactive.

In the case of `CC(C)(C)c1cc(O)ccc1O`, the AC50 is 52.5 µM (active).

For the compound `C[C@H]1O[C@@H](O[C@H]2[C@@H](O)C[C@H](O[C@H]3[C@@H](O)C[C@H](O[C@H]4CC[C@@]5(C)[C@H](CC[C@@H]6[C@@H]5CC[C@]5(C)[C@@H](C7=CC(=O)OC7)CC[C@]65O)C4)O[C@@H]3C)O[C@@H]2C)C[C@H](O)[C@@H]1O`, the compound was called inactive.

In the case of `ClCCBr`, the compound was classed as inactive.

As to `COC(=O)Cc1ccccc1`, the compound was classed as inactive.

Take `CC(C)(c1ccccc1)c1ccc(O)c(C(C)(C)c2ccccc2)c1`: the compound was classed as inactive.

With `CCOC(=O)/C=C(C)/C=C/C[C@@H](C)CCCC(C)C`, the half-maximal activity concentration (AC50) was 1.56 µM (active).

For the compound `Cc1cc(Cl)ccc1O[C@H](C)C(=O)O`, the AC50 is 37.4 µM (active).

As for `Nc1ccc(-c2ccc(N)c(Cl)c2)cc1Cl`, the AC50 was 11.9 µM (active).

As for `C[C@@H](Oc1ccc(Cl)cc1Cl)C(=O)O`, the AC50 is 49.4 µM (active).

For the compound `Clc1nc(Cl)nc(Cl)n1`, the result was inactive.
